Measurements reported in PubChem BioAssay (NCATS).
Several values for one entry are separate records, joined by “and”; a condition that tells them apart may be missing. Identical values can stand only once. Inconclusive results are not listed. Activity calls are given as the source filed them. Calls follow the shape of the full dose curve.

Target: Peroxisome proliferator-activated receptor delta (Homo sapiens) (UniProt Q03181)
Assay: qHTS assay for small molecule agonists of peroxisome proliferator-activated receptor delta signaling (AID 588534);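 also: 0% = DMSO basal wells and 100% = positive control agonist at 10 µM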
Details: HEK293T PPARdelta-UAS-bla, beta-lactamase ratio, 18 h; series mostly up to 76.7 µM
Outline: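 Cell-based beta-lactamase reporter assay run in agonist mode: cells seeded and incubated 5 hrs at 37 C, compounds added and incubated 18 hrs at 37 C. CCF4 dye fluorescence read after 2 hrs at RT; EC50 and efficacy from Hill fits.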

Chain of Peroxisome proliferator-activated receptor delta (Homo sapiens) (Q03181 whole entry, looked up): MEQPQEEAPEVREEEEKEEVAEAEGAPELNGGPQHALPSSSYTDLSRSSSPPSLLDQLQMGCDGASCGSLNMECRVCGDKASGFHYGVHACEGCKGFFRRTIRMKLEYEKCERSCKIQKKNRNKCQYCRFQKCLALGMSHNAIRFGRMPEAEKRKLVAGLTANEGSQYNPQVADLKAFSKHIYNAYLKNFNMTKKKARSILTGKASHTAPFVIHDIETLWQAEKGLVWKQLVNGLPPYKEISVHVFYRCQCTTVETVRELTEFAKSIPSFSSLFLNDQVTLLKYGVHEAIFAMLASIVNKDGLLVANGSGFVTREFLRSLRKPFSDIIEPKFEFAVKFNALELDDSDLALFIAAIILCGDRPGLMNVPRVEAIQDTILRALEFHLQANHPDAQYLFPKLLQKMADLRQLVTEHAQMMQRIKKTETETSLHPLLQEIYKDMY

Row | Structure (SMILES) | outcome
1 | NC(=Nc1ccccc1)Nc1ccccc1 | inactive
2 | CCOP(=S)(OCC)Oc1cc(C)nc(C(C)C)n1 | inactive
3 | Oc1cc(Cl)ccc1Oc1ccc(Cl)cc1Cl | inactive
4 | CN(C)CCCN1c2ccccc2Sc2ccc(Cl)cc21 | inactive
5 | CNCC(O)c1ccc(O)cc1 (configuration not stated) | inactive
6 | COc1cccc2c1C(=O)c1c(O)c3c(c(O)c1C2=O)C[C@@](O)(C(=O)CO)C[C@@H]3O[C@H]1C[C@H](N)[C@H](O)[C@H](C)O1 | inactive
7 | CC(COc1ccccc1)N(CCCl)Cc1ccccc1 (configuration not stated) | inactive
8 | Nc1ccncc1 | inactive
9 | c1ccc2c(c1)Nc1ccccc1S2 | inactive
10 | CC(C)NCC(O)c1ccc(O)c(O)c1 (configuration not stated) | inactive
11 | Cc1ccnc2c1NC(=O)c1cccnc1N2C1CC1 | inactive
12 | Oc1ccc(Cl)cc1Cc1ccccc1 | inactive
13 | Cc1ccc(C)c(OCCCC(C)(C)C(=O)O)c1 | inactive
14 | Cc1cn([C@H]2C=C[C@@H](CO)O2)c(=O)[nH]c1=O | inactive
15 | Oc1ccccc1-c1ccccc1 | inactive
16 | CS(=O)(=O)OCCCCOS(C)(=O)=O | inactive
17 | CCCCOCCOCCOCc1cc2c(cc1CCC)OCO2 | inactive
18 | OCCOc1ccccc1 | inactive
19 | Clc1ccc(COC(Cn2ccnc2)c2ccc(Cl)cc2Cl)cc1 (configuration not stated) | inactive
20 | CN(C)CCOC(C)(c1ccccc1)c1ccccn1 (configuration not stated) | inactive
21 | CC(C)(C)CC(C)(C)c1ccc(O)cc1 | inactive
22 | Nc1cc(-c2ccncc2)c[nH]c1=O | inactive

Tested on: not listed separately
Assay: qHTS assay for small molecule antagonists of peroxisome proliferator-activated receptor delta signaling (AID 588535);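 also: cells co-treated with a PPAR-delta agonist as stimulator during compound exposure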
Details: HEK293T PPARd-UAS-bla, beta-lactamase FRET ratio, 18 h; 460 nm channel
Outline: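 GeneBLAzer PPAR-delta-UAS-bla HEK293T cells in medium with 2% charcoal/dextran FBS were preincubated 5 hrs at 37 C, then given compounds, incubated 18 hrs at 37 C, and read by CCF4 beta-lactamase fluorescence; IC50 from Hill fits.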

Row | Structure (SMILES) | max response
23 | CCOP(=S)(OCC)Oc1cc(C)nc(C(C)C)n1 | -10.2% and 44.9%
24 | Oc1cc(Cl)ccc1Oc1ccc(Cl)cc1Cl | 38.5%
25 | CNCC(O)c1ccc(O)cc1 (configuration not stated) | -16.7%
26 | Nc1ccncc1 | -23%
27 | CCn1cc(C(=O)O)c(=O)c2ccc(C)nc21 | 27.2%
28 | c1ccc2c(c1)Nc1ccccc1S2 | 32.2% and -35%
29 | Oc1ccc(Cl)cc1Cc1ccccc1 | 28.1% and 8.37%
30 | Oc1ccccc1-c1ccccc1 | -47.4% and 9.69% and -13.4%
31 | OCCOc1ccccc1 | 16.7% and 12.5% and -5.77%
32 | CC(C)(C)CC(C)(C)c1ccc(O)cc1 | -1.27%
